According to PubChem BioAssay (Tox21):
Inconclusive results are not listed. Unmarked numbers belong to inactive results. Unless noted, calls come from the whole dose curve.

Molecular target: Nuclear receptor ROR-gamma (Homo sapiens) (UniProt P51449)
Experiment: qHTS assay to identify small molecule antagonists of the retinoid-related orphan receptor gamma (ROR-gamma) signaling pathway (AID 1159521; active = well fitted inhibition curve with a large enough effect in the repeat runs;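 note: CHO cells with doxycycline inducible ROR-gamma driving an RORE luciferase reporter; top concentration of the series differs between compounds; % is set by controls: 0 for no effect and ±100 for the full control effect; nearly all actives have a fitted effect of over 50% in size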)
Details: Tet-on RORgamma CHO cells, RORE-luciferase, 16 h; series mostly up to 92.4 µM; activity change, negative = inhibition: at the top concentration
Method in brief: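 Readout: ONE-Glo luciferase luminescence, 30 min at room temperature. System: Tet-on RORγ CHO, RORE-LUC. Sequence: compound 2 h, doxycycline 1 uM final, 16 h at 37 C.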

Compound | activity change, negative = inhibition
CCCCCOC(=O)CCC | -19.3%
CCCC/C=C\CCCCCCCCCC=O | 8.42%
CCOC(=O)c1ccc(OC(=O)CCCCCN=C(N)N)cc1 | 61.9% [at 42.5 µM]
C=C(C)C(=O)OCc1ccccc1 | 2.06%
COP(=O)(OC)OC(c1ccc(Cl)cc1)P(=O)(OC)OC (configuration not stated) | -14.1% [at 42.5 µM]
NS(=O)(=O)c1ccc(NC(=O)CCC(=O)O)cc1 | 2.96% [at 42.5 µM]
CCCCN | 6.44% [at 42.5 µM]
CCCCCCOc1ccccc1C(N)=O | 19.4% [at 42.5 µM]
C=C(C)C(=O)OCCN(CC)CC | 18.6%
CCCOC(OCCC)OCCC | 7.86%
CCOCCOCCOCC | 26.3%
CCc1ccc(C=O)cc1 | 2.02%
C[Si](C)=O | 3.36% [at 8.39 µM]
COCCOC(=O)C1=C(C)NC(C)=C(C(=O)OC(C)C)C1c1cccc([N+](=O)[O-])c1 (configuration not stated) | 19.3% [at 42.5 µM]
O=C(O)Cc1ccc(Cl)cc1Cl | -4.11%
CC(CN)CC(C)(C)CCN (configuration not stated) | 2.42% [at 240 µM]
NNc1nnc(NN)c2ccccc12 | 98.8% [at 42.5 µM]
COC(=O)[C@@H]1[C@H]2C[C@H]3c4[nH]c5ccccc5c4CCN3C[C@@H]2CC[C@@H]1O | -3.49% [at 42.5 µM]
Cc1ccccc1N=O | 3.46%

Tested on: not listed separately
Experiment: qHTS assay to identify small molecule agonists of the AP-1 signaling pathway - cell viability counter screen (AID 1159525); note: nearly all actives have a fitted effect of over 55% in size
Details: ME-180 (cervical carcinoma) AP-1-bla cells viability, ATP luminescence, 5 h; series mostly up to 76.8 µM; viability change, negative = cytotoxic: at the top concentration
Method in brief: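 AP-1-bla ME-180 cells in Opti-MEM with 0.5% dialyzed FBS, compound exposure 5 h at 37 C in 15-point titration. Viability read in the same wells as ATP content by CellTiter-Glo luminescence, normalised to tetra-n-octylammonium bromide and DMSO controls.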

Compound | viability change, negative = cytotoxic
CC(C)OC(=O)CCCCC(=O)OC(C)C | 1.99%
CC(=O)Nc1ccc(S(=O)(=O)Nc2ccc([N+](=O)[O-])cc2)cc1 | 4.58% [at 35.3 µM]
Cc1ccc(S(=O)(=O)O)c(C)c1 | -18.1%
CCCCNc1ccc(C(=O)OCCN(C)C)cc1 | 3.76% [at 35.3 µM]
COc1ccc2c(c1)C(=O)N(CCc1ccc(S(=O)(=O)NC(=O)NC3CCCCC3)cc1)C(=O)C2(C)C | -1.86% [at 35.3 µM]
CCN(C)C(=O)Oc1cccc([C@H](C)N(C)C)c1 | 1% [at 35.3 µM]
CC(C)CCCCOC(=O)c1ccccc1C(=O)OCCCCC(C)C | 0.0029%
C=C(C)C(=O)OCC(C)(C)COC(=O)C(=C)C | 5.56%
CC(=O)Nc1cccc(C)c1 | 6%
CC(C)(C)c1nnc(NS(=O)(=O)c2ccc(N)cc2)s1 | -0.316% [at 35.3 µM]
OCCN(CCO)c1cccc(Cl)c1 | -0.589%
COc1cc2c(cc1OC)[C@@H]1CC(=O)[C@@H](CC(C)C)CN1CC2 | 0.0833% [at 35.3 µM]
O=C(c1ccc(O)cc1)c1ccc(O)c(O)c1O | 1.84%
CCCCNC1CC(C)(C)NC(C)(C)C1 | -3.96%
CCO[Si](CCCS)(OCC)OCC | 2.72%
CC(CC=O)CCCC(C)(C)O (configuration not stated) | 1.91%
CCCCCCOC(=O)CC | 3.69%
O=C(O)CCSSCCC(=O)O | 0.482%
O=C1CCCC(=O)O1 | -9.22%

Compound | viability change, negative = cytotoxic
CCCCCOC(=O)CCC | -0.0879%
CCCC/C=C\CCCCCCCCCC=O | 0.774%
CCOC(=O)c1ccc(OC(=O)CCCCCN=C(N)N)cc1 | 0.427% [at 35.3 µM]
C=C(C)C(=O)OCc1ccccc1 | 0.0523%
COP(=O)(OC)OC(c1ccc(Cl)cc1)P(=O)(OC)OC (configuration not stated) | -1.01% [at 35.3 µM]
NS(=O)(=O)c1ccc(NC(=O)CCC(=O)O)cc1 | 0.997% [at 35.3 µM]
CCCCN | 1.09% [at 35.3 µM]
CCCCCCOc1ccccc1C(N)=O | 1.34% [at 35.3 µM]
C=C(C)C(=O)OCCN(CC)CC | 1.01%
CCCOC(OCCC)OCCC | 2.62%
CCOCCOCCOCC | 1.45%
CCc1ccc(C=O)cc1 | 4.52%
C[Si](C)=O | -14.5% [at 6.97 µM]
COCCOC(=O)C1=C(C)NC(C)=C(C(=O)OC(C)C)C1c1cccc([N+](=O)[O-])c1 (configuration not stated) | -30% [at 35.3 µM]
O=C(O)Cc1ccc(Cl)cc1Cl | -0.809%
CC(CN)CC(C)(C)CCN (configuration not stated) | 4.35% [at 200 µM]
NNc1nnc(NN)c2ccccc12 | -7.05% [at 35.3 µM]
COC(=O)[C@@H]1[C@H]2C[C@H]3c4[nH]c5ccccc5c4CCN3C[C@@H]2CC[C@@H]1O | -2.16% [at 35.3 µM]
Cc1ccccc1N=O | 3.35%
